Measurements as given in PMC5540273 (PLoS ONE, 2017).

Tested on: TGFBR1
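Further: kd values determined as follow-up on hits from a single-replicate KINOMEscan panel screen.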

Compound	Kd [nM]
N#Cc1ccc(-c2cc(-c3c[nH]nc3-c3ccccn3)ccn2)cc1 [GW693028]	150
O=C(c1ccc(-c2cc(-c3c[nH]nc3-c3ccccn3)ccn2)cc1)N1CCOCC1 [GW812171]	180
c1ccc(-c2n[nH]cc2-c2ccnc3ccccc23)nc1 [GW271431]	110

Tested on: T1, VPS34
T1 construct: gene PIK3C3

Compound	Kd [nM]
N#Cc1c(N2CCOCC2)sc(-c2ccn[nH]2)c1-c1ccc(Cl)cc1	58
Cc1cn2c(=O)cc(N3CCOCC3)nc2n1Cc1cccc(Cl)c1Cl [GSK2334006]	2.2
O=c1cc(N2CCOCC2)nc2n(Cc3cccc4ccccc34)ccn12 [GSK2333389]	60
NS(=O)(=O)c1cccc(-c2ccc3ncc(N4CCOCC4)nc3c2)c1 [GSK1535721]	> 10000
O=c1cc(N2CCOCC2)nc2n(Cc3cccc(Cl)c3Cl)c(C3CC3)nn12 [GSK2358994]	0.39
Cc1cccc(Cn2ccn3c(=O)cc(N4CCOCC4)nc23)c1 [GSK2297542]	75
O=c1cc(N2CCOCC2)nc2n(Cc3cccc(C(F)(F)F)c3)ccn12 [GSK2297543]	130
O=c1cc(N2CCOCC2)nc2n(Cc3cccc(F)c3)ccn12 [GSK2297430]	33
